Test results reported in PubChem BioAssay (NCATS).
Inconclusive results are not listed. Unmarked numbers belong to inactive results. Calls follow the shape of the dose curve; as a rule, active = well fitted cell-killing curve with a large enough effect; inconclusive = small, poorly fitted or top-dose-only effect, or effect the other way; inactive = no such curve, though single readings can be large or run the other way.

Experiment: MultiTox-Fluor Cytotoxicity Assay - LYMP1-002 - Dead Cells (AID 960);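 also: cells exposed to compound for 16 h at 37 °C; 0% = DMSO and 100% = tetraoctylammonium bromide; nearly all actives have a fitted effect of over 60% in size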
Settings: LYMP1-002 lymphoblastoid cells, dead-cell protease fluorescence; series mostly up to 46.1 µM; cytotoxicity (dead cells): at the top concentration
Description: NIH Chemical Genomics Center [NCGC]
NIH Molecular Libraries Screening Centers Network [MLSCN]
National Institutes of Environmental Health Sciences [NIEHS]
National Toxicology Program [NTP]
We have developed a 1536-well cell-based assay for quantitative high throughput screening (qHTS) against a number of cell lines to determine in vitro cytotoxicity of small molecules. This particular assay uses a human lymphoblastoid cell line (LYMP1-002) purchased from Coriell Institute.
NCGC Assay Protocol Summary:
The MultiTox-Fluor Cytotoxicity Assay (Promega) is a homogeneous method to simultaneously measure the relative number of live and dead cells in culture by detecting changes in cell membrane integrity. There are two fluorogenic peptide substrates in the assay reagent. Viable cells are determined when the cell-permeant substrate (GF-AFC) enters the cell and is cleaved by protease from live cells resulting in liberated fluorophore. This live-cell protease activity restricted to viable cells is proportional to cell number. The dead cells are determined by using fluorogenic cell-impermeant peptide substrate (bis-AAF-R110) which cleaved by dead cell proteases leaking from damaged cell membrane.
Using the MultiTox-Fluor Cytotoxicity Assay, the relative number of dead cells was measured in the lymphoblastoid cell line with complete culture medium following compound treatment for 16 hours. The assay was performed in opaque black Kalypsys 1536-well plates. In the screen, tetraoctylammonium bromide was used as positive control. Library compounds were measured for their ability to cause acute toxicity in the cell line, as reflected by an increase in dead cell protease activity, in a concentration-dependent manner. Data were normalized to the controls for basal activity (DMSO only) and 100% stimulation (15 uM tetraoctylammonium bromide). AC50 values were determined from concentration-response data modeled with the standard Hill equation.
qHTS protocol for MultiTox-Fluor Cytotoxicity assay
[Step] [Parameter] [Value] [Description]
1. Reagent; 5 uL; 2500 lymphoblastoid cells/well
2. Time; 5 hr; 37 C incubation
4. Controls; 23 nL; Tetraoctylammonium bromide 6.4pM to 92 uM
5. Time; 16 hr; 37 C incubation
6. Reagent; 5 uL; MuliTox-Fluor Assay reagent
7. Time; 60 min; Room Temperature
8. Detection; dead-cell fluorescence (Ex/Em=485/520); EnVision plate reader
Keywords: cytotoxicity, lymphoblastoid cell line, fluorescence, NTPHTS, NTPHTS_NCGC, NIEHS, EPA, DSSTox, MLSMR, MLSCN, NIH Roadmap, qHTS, NCGC

Row | SMILES | cytotoxicity (dead cells) [%]
1 | CCCC(C)CO (stereo not given) | 26.9
2 | CCOCCO | 19.9
3 | Nc1ccccc1S(=O)(=O)O | 6.16
4 | CCCCC(CC)CNCC(CC)CCCC (stereo not given) | -20.8
5 | Nc1cc([N+](=O)[O-])ccc1C(=O)O | 5.3
6 | C=C(C)OC(C)=O | -11.4
7 | CCOc1cccc(N)c1 | 5.43
8 | N#Cc1ccccc1 | -5.97
9 | O=C(O)c1ccc(Cl)c(Cl)c1 | 23.2
10 | CC(C)CCOC(=O)/C=C/c1ccccc1 | 27.3
11 | O=[N+]([O-])c1c(Cl)cc(Cl)cc1Cl | 7.06
12 | O=C(O)c1ccc(CO)o1 | 3.39
13 | Cc1cccc([N+](=O)[O-])c1C(=O)O | 15.5
14 | C=CC(=O)NC(C)C | 0.339
15 | CC(C)(C)OC=O | 17.4
16 | O=C(Cl)c1c(Cl)cccc1Cl | -11.7
17 | O=[N+]([O-])c1cc(C(F)(F)F)ccc1Cl | -1.18
18 | Cc1ccccc1C(N)=O | 22.3
19 | CC(C)(O)CCC(C)(C)O | -14.8
20 | [O-]/[N+](=N\O)c1ccccc1 | 10.8

Row | SMILES | cytotoxicity (dead cells) [%]
21 | C=CCOC(=O)CCCCCCCC | -8.18
22 | CCN(CC)c1cccc(O)c1 | 25
23 | NCCCCCCN | 5.15
24 | C=Cc1ccc(C=C)cc1 | -15.4
25 | Cc1ccc2cccnc2c1 | 1.2
26 | COc1ccc(OC)cc1 | 10.8
27 | CC(C)CO | -1.4
28 | CC(=O)c1nccs1 | -17.5
29 | Cc1ccc(Br)cc1 | 11
30 | CCCC(Cl)CCCC(Cl)CCC(Cl)CCC(Cl)CCC(Cl)CCCC(Cl)CCC (stereo not given) | 4.46
31 | COc1cccc(N)c1 | -7.14
32 | Nc1cccc(S(=O)(=O)O)c1 | 15.1
33 | ICCc1ccccc1 | -19.3
34 | Oc1cccc(Nc2ccccc2)c1 | 20.1
35 | CCCCCCO | 13.7
36 | Cc1ccc2ncccc2c1 | 14.9
37 | Cc1ccc2c(c1[N+](=O)[O-])C(=O)c1ccccc1C2=O | 9.05
38 | NC(=O)NC(N)=O | 1.33
39 | NC(=S)NNC(N)=S | 14.7
40 | c1ccsc1 | 10.3
